Experiment [1] can be described thus: qHTS assay to identify small molecule antagonists of the vitamin D receptor (VDR) signaling pathway - cell viability counter screen (AID 743225). Note: nearly all actives have a fitted effect of over 50% in size. Summed up:
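Cells (VDR-UAS-bla HEK 293T) are plated, rested 4 h at 37C, dosed with compound and 3 nM final 1-alpha,25-dihydroxy vitamin D3, and incubated 16 h. Viability is taken from CellTiter-Glo luminescence in the reporter wells.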

Experiment [2] can be described thus: qHTS assay to identify small molecule agonists of the NFkB signaling pathway - cell viability counter screen (AID 1159515; calls by dose curve; note: series mostly up to about 61 µM; nearly all actives have a fitted effect of over 55% in size). Summed up:
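NFkB-bla ME-180 cells, 2,000/well, plated overnight at 37 C; compound added for 5 hr at 37 C. Viability read in the same wells as the bla reporter, by CellTiter-Glo luminescence after 30 min at room temperature.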

The nature of experiment [3]: qHTS assay to identify small molecule agonists of the endoplasmic reticulum stress response signaling pathway (AID 1159516; active = well fitted activation curve with a large enough effect in the signal ratio in the repeat runs, not every such curve was filed as active; the % refers to the signal ratio). Put shortly: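 CellSensor ESRE-bla HeLa cells, 1,500 per well, plated overnight, then exposed to compounds for 5 hr at 37 C. Beta-lactamase reporter read with LiveBLAzer B/G FRET substrate after 2 hr at room temperature, 405 nm excitation, 460 and 530 nm emission.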
On the technique in general: qHTS replaces the single test concentration by a dilution series.

Experiment [4] can be described thus: qHTS assay to identify small molecule agonists of the endoplasmic reticulum stress response signaling pathway - cell viability counter screen (AID 1159517; calls by dose curve;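 note: HeLa cells carrying an ER stress response element beta-lactamase reporter; series mostly up to about 61 µM; nearly all actives have a fitted effect of over 50% in size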). Summed up: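 ESRE-bla HeLa cells, 1,500 per well, seeded overnight then treated with compounds for 5 hr at 37 C. After the beta-lactamase read, viability in the same wells is measured by CellTiter-Glo luminescence after 30 min at room temperature.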

The nature of experiment [5]: qHTS assay to identify small molecule antagonists of the retinoid-related orphan receptor gamma (ROR-gamma) signaling pathway - cell viability counter screen (AID 1159520). Note: nearly all actives have a fitted effect of over 50% in size. Summed up:
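Tet-on ROR gamma CHO cells were given compounds for 2 hr, then doxycycline hyclate at 1 uM final, and incubated 16 hr at 37 C. Viability was measured as ATP content by CellTiter-Glo luminescence.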

For experiment [6], the target named is Nuclear receptor ROR-gamma (Homo sapiens) (UniProt P51449). The experiment can be described thus: qHTS assay to identify small molecule antagonists of the retinoid-related orphan receptor gamma (ROR-gamma) signaling pathway (AID 1159521; note: nearly all actives have a fitted effect of over 50% in size; note: potency is the fitted concentration of half-maximal effect). Summed up: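 RORγ antagonism is scored from reduced reporter luminescence in Tet-on CHO cells. Induction used 1 uM final doxycycline hyclate for 16 h at 37 C, following a 2 h compound exposure.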

The nature of experiment [7]: qHTS assay to identify small molecule agonists of the AP-1 signaling pathway - cell viability counter screen (AID 1159525; calls by dose curve; note: nearly all actives have a fitted effect of over 55% in size). Summed up:
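AP-1-bla ME-180 cells in Opti-MEM with 0.5% dialyzed FBS, compound exposure 5 h at 37 C in 15-point titration. Viability read in the same wells as ATP content by CellTiter-Glo luminescence, normalised to tetra-n-octylammonium bromide and DMSO controls.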

Experiment [8] can be described thus: qHTS assay to identify small molecule agonists of the AP-1 signaling pathway (AID 1159526; calls by dose curve).
Experiment [9] deals with Retinoic acid receptor RXR-alpha (Homo sapiens) (UniProt P19793). The experiment can be described thus: qHTS assay to identify small molecule agonists of the RXR signaling pathway (AID 1159527; calls by dose curve; note: nearly all actives have a fitted effect of over 35% in size). Put shortly: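 qHTS of the Tox21 10K library in GeneBLAzer RXR-alpha HEK 293T cells carrying a beta-lactamase reporter […]; 16 hr treatment, 9-cis retinoic acid as agonist control, FRET read-out.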

Experiment [10] in a line: qHTS assay to identify small molecule agonists of the RXR signaling pathway - cell viability counter screen (AID 1159529). Summed up: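 Cell viability is measured by CellTiter-Glo luminescence, 30 min at room temperature, in wells already read for beta-lactamase. Engineered HEK 293T cells (RXR-alpha-UAS-bla) are dosed 16 hr at 37 C. Tetraoctyl ammonium bromide serves as positive control.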

Experiment [11] in a line: qHTS assay to identify small molecule antagonists of the retinoid acid receptor (RAR) signaling pathway - cell viability counter screen (AID 1159551). Note: nearly all actives have a fitted effect of over 35% in size. Summed up: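 C3RL4 RARE-luciferase cells, 1,000/well, incubated overnight, then dosed with compound plus 1 uM retinol (final). After 6 hr at 37 C, viability read by CellTiter-Glo ATP luminescence following 30 min at room temperature.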

A short description of experiment [12]: qHTS assay to identify small molecule agonists of the retinoic acid receptor (RAR) signaling pathway (AID 1159553). Put shortly: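 C3RL4 RARE-luciferase cells were seeded at 1,000/well and grown overnight at 37 C, then exposed to compounds for 6 hr at 37 C, 5% CO2. Luciferase reagent was added and luminescence was read after 30 min at room temperature.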
A short description of experiment [13]: qHTS assay to identify small molecule antagonists of the estrogen related receptor (ERR) signaling pathway from Tox21 library - cell viability counter screen (AID 1224834). Note: nearly all actives have a fitted effect of over 30% in size. Put shortly: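 ERR reporter cells, 2,000 per well, rested 6 h, then exposed to compound in DMSO for 17.5 hours at 37 C. Viability read as fluorescence after 30 min with CellTiter-Fluor.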

Experiment [14] is described as follows: qHTS assay to identify small molecule antagonists of the estrogen related receptor (ERR) signaling pathway - cell viability counter screen (AID 1224818). Note: series mostly up to about 46 µM. Summed up:
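ERR cells, 2,000 per well, compound added after 6 h and incubated 17.5 h at 37 C. Viability read by CellTiter-Fluor fluorescence after a further 30 min at 37 C.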

Experiment [15] can be described thus: qHTS assay to identify small molecule antagonists of the estrogen related receptor signaling pathway with the pleiotropic PPARgamma coactivator (PGC) cell viability counter screen (AID 1224822; note: series mostly up to about 46 µM). Put shortly: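 PGC/ERR cells rested 6 h, then compound-treated 17.5 h at 37 C. CellTiter-Fluor added for 30 min at 37 C, viability measured by fluorescence intensity.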

Records with an inconclusive call do not appear. A number with no mark means an inactive call. Active and inactive are the calls of the source. Unless noted, calls come from the whole dose curve; as a rule, active = well fitted curve in the direction sought with a large enough effect in the repeat runs; inconclusive = weak or mixed curves; inactive = no such curve, though single readings can be large; an effect the other way counts as inactive or inconclusive.

Sequence of Retinoic acid receptor RXR-alpha (Homo sapiens) (P19793 whole entry, looked up): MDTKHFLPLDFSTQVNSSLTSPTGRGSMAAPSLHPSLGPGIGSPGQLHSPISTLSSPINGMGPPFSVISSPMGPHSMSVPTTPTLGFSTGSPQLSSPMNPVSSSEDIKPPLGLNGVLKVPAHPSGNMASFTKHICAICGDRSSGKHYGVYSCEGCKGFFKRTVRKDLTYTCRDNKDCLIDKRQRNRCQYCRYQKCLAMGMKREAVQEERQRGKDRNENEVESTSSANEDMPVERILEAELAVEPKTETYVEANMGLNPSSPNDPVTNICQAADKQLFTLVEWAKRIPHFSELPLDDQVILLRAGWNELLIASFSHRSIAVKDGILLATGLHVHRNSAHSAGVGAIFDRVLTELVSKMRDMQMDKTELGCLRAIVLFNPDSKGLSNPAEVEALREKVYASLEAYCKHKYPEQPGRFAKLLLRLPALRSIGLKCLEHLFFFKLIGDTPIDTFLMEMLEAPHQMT

As for `Nc1ccn([C@@H]2O[C@H](CO)[C@@H](O)C2(F)F)c(=O)n1`, the outcome in [1], in [2], in [3], in [4], in experiment [5] and in experiment [7] was inactive. Moreover, the result in [8] and in [11] was inactive. In experiment [6], the Potency is 237 nM (active). Also, the Potency entry in experiment [9], in experiment [10] and in [12] was “inactive” each time.
As for `CCOC(=O)OC(C)OC1=C(C(=O)Nc2ccccn2)N(C)S(=O)(=O)c2ccccc21` (stereo unspecified), the outcome in [1], in experiment [2], in experiment [3], in experiment [4], in experiment [5] and in [7] was inactive. The compound was called inactive in experiment [8] and in [11]. In addition, the Potency entry in [6], in experiment [9], in experiment [10] and in [13] was “inactive” in each case.
For `CCN1C=CN(C)C1C` (stereo unspecified), the compound was called inactive in experiment [1], in [2], in [3], in experiment [4], in [5] and in [7]. Also, the result in experiment [8] and in [11] was inactive. Besides, the Potency result in [6], in [9], in experiment [10] and in experiment [12] was “inactive” each time.
On to `CCCc1ncc(C[n+]2ccccc2C)c(N)n1`, for which the result in experiment [1], in experiment [2], in experiment [3], in experiment [4], in experiment [5] and in experiment [7] was inactive. In addition, the call in experiment [8] and in experiment [11] was inactive. Also, the Potency entry in experiment [6], in experiment [9], in experiment [10] and in experiment [13] was “inactive” each time.
`CCOc1ccc2nc(S(N)(=O)=O)sc2c1`: the compound was called inactive in experiment [2], in experiment [3], in experiment [4], in experiment [5], in experiment [7] and in experiment [8]. In addition, the compound was classed as inactive in [11]. Moreover, the Potency entry in experiment [6], in experiment [9], in [10] and in experiment [13] was “inactive” each time.
Consider `CC[N+](CC)(CC(=O)Nc1c(C)cccc1C)Cc1ccccc1` (tested in a mixture with another compound), for which the call in [1], in experiment [2], in [3], in experiment [4], in [5] and in [7] was inactive. The compound was classed as inactive in experiment [8] and in experiment [11]. Further, the Potency result in experiment [6], in [9], in experiment [10] and in [13] was “inactive” throughout.
Regarding `CC(C)CC(C)(N)C#N` (stereo unspecified), the compound was called inactive in [1], in experiment [2], in [3], in [4], in [5] and in experiment [7]. Moreover, the compound was called inactive in experiment [8] and in [11]. The Potency result in [6], in experiment [9], in experiment [10] and in [13] was “inactive” in each case.
Regarding `c1coc(CNc2ncnc3nc[nH]c23)c1`, the result in experiment [1], in experiment [2], in [3], in [4], in [5] and in [7] was inactive. In addition, the call in experiment [8] and in experiment [11] was inactive. In addition, the Potency result in [6], in [9], in experiment [10] and in experiment [13] was “inactive” throughout.
In the case of `CN1CC(=O)N/C1=N/C(=O)Nc1cccc(Cl)c1`, the compound was classed as inactive in experiment [1], in experiment [2], in experiment [3], in [4], in [5] and in experiment [7]. Also, the outcome in [8], in [11], in experiment [14] and in experiment [15] was inactive. The Potency result in [6], in experiment [9], in experiment [10] and in experiment [13] was “inactive” each time.
For the compound `O=C(c1ccccc1)C1(O)CCCCC1`, the outcome in experiment [1], in [2], in experiment [3], in experiment [4], in experiment [5] and in experiment [7] was inactive. The call in experiment [8] and in experiment [11] was inactive. Besides, the Potency result in experiment [6], in experiment [9], in [10] and in [13] was “inactive” in each case.
